Measurements as given in the supplement of paper PMC6555819.

Tested on: PPARg:RXRa DBDmut IVT, anti-RXR (DBD mutation: RXRa K156A/R161A, NR concentration 270 nM, RXRa partner concentration 90 nM)
Assay: PBM binding z-score (relative to random genomic background probes); higher = stronger binding; sequences stand for … in GC…GCGATTGACAGCGTAGAATGAAGG
Outline: (§1)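 Binding z-scores were set against random background probes. The data came from custom Agilent 4×180K protein-binding microarrays carrying double-stranded probes with 34-nt variable regions, incubated 1 h with ligand-free nuclear receptor dimers. Partner-specific antibodies detected binding, and scanned fluorescence was regression-normalized.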

| Sequence | PBM binding z-score |
| --- | --- |
| ATCTCTAGGTAAGACTCAGTTCATTGAAGAACGC | 2.32 |
| CCTTACGGGTGAAGGTTATAGCACGGGTGGTACG | 0.6 |
| ACCTCTAGGTAAAAGTTCAGTGAATCCCGAGGAT | 2.11 |
| CGTCAAAGTTCAACTAAGGTGACGTAAAGCACGC | 0.538 |
| CATACTGGGCCATCAGGTCATTGATATCAACGTT | 4.24 |
| CCGACTGGGGCATAAGGTTACAATAAGCCAGCCC | 3.12 |
| CGAACTAGGTCAGAACAGGACAGTGCAGGATGAT | 7.46 |
| CAAACTTGGTCAAAGGTCAAAGTCGAGCCAACCA | 3.33 |
| TCATATAGGCAAATGCTAGGTGAAAGTCCGATCT | 2.29 |
| ATCTCTATGTAAAGATAGTTCAGTGAATGCAAAT | -0.623 |
| GTACCAAGGAGAATAGGTCGTTGATGAGTAGGCG | -0.462 |
| TATACAGGGCCAAAGGCCAGAGTACGAATGTCGA | -0.282 |
| GCTGCTAGGTCAGGTTGCTCAGCTAACGGGTACG | 2.92 |
| AGTCAAAGTTCAGGGCGAGGTAACGTAAAGCACG | 0.0616 |
| ACCTACGGGTCAACGAGGTTATAGCACGCGTATA | 1.41 |
| TCTGCTAAGTCAGTTGGTCAGCTAACGAGCTGCC | 0.523 |
| TATCCTAGGTCATGGGCCAGTATACCACGCGAAC | 4.23 |

Tested on: PPARg:RXRa IVT, anti-PPARg (NR concentration 270 nM, RXRa partner concentration 90 nM)
Assay: as above
Outline: as §1

| Sequence | PBM binding z-score |
| --- | --- |
| TCATCTAGGTAATACAGGTGAAAGTCGGCATCTA | 4.08 |
| CGTCCAAGGTCAGAAGGTCAGTGAAAGCGACGTG | 3.06 |
| CATACAGGGTCAGCTAAGCCAGAGTAGGGACGGC | 2.48 |
| TATACAGGGTCAGAGGCCAGAGTACGAATGTCGA | 3.65 |
| GGATCGAGGGCATTCGAGTTGATAGCATGGCGAT | 2.38 |
| ACTAGTTGGTCAGCTGTGGTCACACACAATTCGG | 0.902 |
| TCGAGTAGGTTAGGGGCACTCAGAATGGCGTCGA | 1.32 |
| CCTAGAAGGCCAATCTGGGTCACTCAAGGCTTGA | 4.78 |
| ACTTACGAGTCAACGAGGTTATAGCACGCGTATA | 0.267 |
| TAGCCTAGGTCATGGGCTAGTATACCACGCGAAC | 3.37 |
| TCTGCTAGGTCAACGATGGTCATCTAATCTGCTA | 4.02 |
| TCTATTAGCTGATTAGGGCAACCGAAACAGCGGA | 1.49 |
| CTCGAAAGGTGGGTTGAGGTGAGTATACGGATAA | 0.842 |
| CGTCCAAGGTCATAGGAAGTCAGTGAAGACAGAT | 3.4 |
| ATCTATAGGTAACAAGTTCAGTGAAAGAGAGGAC | 1.83 |
| TCGTGTAGATCAAGCAGGTTAAGAAAGCCTGAGT | -0.0546 |
| CCTGGGAGGACAACAGGAGGTCAGAGCTGCCAGA | 0.776 |
| AGAATGAGGGTATACGTAGATCAGGGAAGAAAGT | 0.629 |
| AATACAGGGTCACTAGGCTAGAGTAGGTACGAAT | 5.41 |
| TCGAGTAGGTTACTAATGGGGCATTCAGCTTTCT | 2.39 |

| Sequence | PBM binding z-score |
| --- | --- |
| GTACCAACGTGAATAGGTCGTTGATGAGTAGGCG | -0.148 |
| CCTACTGGGCCATCAGGTTATTGATATCAACGTT | 4.48 |
| ATCTCTAGGTAAGACTCAGTTCATTGAAGAACGC | 1.16 |
| CCTTACGGGTGAAGGTTATAGCACGGGTGGTACG | 1.31 |
| ACCTCTAGGTAAAAGTTCAGTGAATCCCGAGGAT | 3.3 |
| CGTCAAAGTTCAACTAAGGTGACGTAAAGCACGC | 2.53 |
| CATACTGGGCCATCAGGTCATTGATATCAACGTT | 4.71 |
| CCGACTGGGGCATAAGGTTACAATAAGCCAGCCC | 3.35 |
| CGAACTAGGTCAGAACAGGACAGTGCAGGATGAT | 7.27 |
| CAAACTTGGTCAAAGGTCAAAGTCGAGCCAACCA | 6.48 |
| TCATATAGGCAAATGCTAGGTGAAAGTCCGATCT | 0.809 |
| ATCTCTATGTAAAGATAGTTCAGTGAATGCAAAT | -0.061 |
| GTACCAAGGAGAATAGGTCGTTGATGAGTAGGCG | -0.173 |
| TATACAGGGCCAAAGGCCAGAGTACGAATGTCGA | 1.6 |
| GCTGCTAGGTCAGGTTGCTCAGCTAACGGGTACG | 2.01 |
| AGTCAAAGTTCAGGGCGAGGTAACGTAAAGCACG | 2.24 |
| ACCTACGGGTCAACGAGGTTATAGCACGCGTATA | 2.79 |
| TCTGCTAAGTCAGTTGGTCAGCTAACGAGCTGCC | 0.0659 |
| TATCCTAGGTCATGGGCCAGTATACCACGCGAAC | 5.29 |

Tested on: PPARg DBDmut:RXRa IVT, anti-PPARg (DBD mutation: PPARg1 K132A/R137A, NR concentration 270 nM, RXRa partner concentration 90 nM)
Assay: as above
Outline: as §1

| Sequence | PBM binding z-score |
| --- | --- |
| TCATCTAGGTAATACAGGTGAAAGTCGGCATCTA | 1.3 |
| CGTCCAAGGTCAGAAGGTCAGTGAAAGCGACGTG | 0.15 |
| CATACAGGGTCAGCTAAGCCAGAGTAGGGACGGC | 1.15 |
| TATACAGGGTCAGAGGCCAGAGTACGAATGTCGA | 2.26 |
| GGATCGAGGGCATTCGAGTTGATAGCATGGCGAT | -0.372 |
| ACTAGTTGGTCAGCTGTGGTCACACACAATTCGG | 0.0939 |
| TCGAGTAGGTTAGGGGCACTCAGAATGGCGTCGA | -0.303 |
| CCTAGAAGGCCAATCTGGGTCACTCAAGGCTTGA | -0.238 |
| ACTTACGAGTCAACGAGGTTATAGCACGCGTATA | 1.03 |
| TAGCCTAGGTCATGGGCTAGTATACCACGCGAAC | 0.577 |
| TCTGCTAGGTCAACGATGGTCATCTAATCTGCTA | 0.183 |
| TCTATTAGCTGATTAGGGCAACCGAAACAGCGGA | 0.731 |
| CTCGAAAGGTGGGTTGAGGTGAGTATACGGATAA | 0.168 |
| CGTCCAAGGTCATAGGAAGTCAGTGAAGACAGAT | 0.667 |
| ATCTATAGGTAACAAGTTCAGTGAAAGAGAGGAC | 1.5 |
| TCGTGTAGATCAAGCAGGTTAAGAAAGCCTGAGT | -0.931 |
| CCTGGGAGGACAACAGGAGGTCAGAGCTGCCAGA | -0.434 |
| AGAATGAGGGTATACGTAGATCAGGGAAGAAAGT | 0.622 |
| AATACAGGGTCACTAGGCTAGAGTAGGTACGAAT | 1.74 |
| TCGAGTAGGTTACTAATGGGGCATTCAGCTTTCT | 0.0923 |

| Sequence | PBM binding z-score |
| --- | --- |
| GTACCAACGTGAATAGGTCGTTGATGAGTAGGCG | -0.62 |
| CCTACTGGGCCATCAGGTTATTGATATCAACGTT | 0.284 |
| ATCTCTAGGTAAGACTCAGTTCATTGAAGAACGC | 1.33 |
| CCTTACGGGTGAAGGTTATAGCACGGGTGGTACG | -0.607 |
| ACCTCTAGGTAAAAGTTCAGTGAATCCCGAGGAT | 0.37 |
| CGTCAAAGTTCAACTAAGGTGACGTAAAGCACGC | -0.0247 |
| CATACTGGGCCATCAGGTCATTGATATCAACGTT | 0.816 |
| CCGACTGGGGCATAAGGTTACAATAAGCCAGCCC | -1.72 |
| CGAACTAGGTCAGAACAGGACAGTGCAGGATGAT | 0.839 |
| CAAACTTGGTCAAAGGTCAAAGTCGAGCCAACCA | 1.57 |
| TCATATAGGCAAATGCTAGGTGAAAGTCCGATCT | 0.452 |
| ATCTCTATGTAAAGATAGTTCAGTGAATGCAAAT | 0.754 |
| GTACCAAGGAGAATAGGTCGTTGATGAGTAGGCG | -1.64 |
| TATACAGGGCCAAAGGCCAGAGTACGAATGTCGA | 0.275 |
| GCTGCTAGGTCAGGTTGCTCAGCTAACGGGTACG | -0.97 |
| AGTCAAAGTTCAGGGCGAGGTAACGTAAAGCACG | -0.0376 |
| ACCTACGGGTCAACGAGGTTATAGCACGCGTATA | 0.196 |
| TCTGCTAAGTCAGTTGGTCAGCTAACGAGCTGCC | -0.684 |
| TATCCTAGGTCATGGGCCAGTATACCACGCGAAC | 1.4 |
